The record followed here is PubChem BioAssay AID720504 (National Center for Advancing Translational Sciences (NCATS), 2013).

Each structure is given as a SMILES string. About 10,000 (2.8%) of roughly 360,000 compounds were called active. Roughly 4% stayed inconclusive and do not appear here. The full list was thinned out, with actives kept by preference. Some structures have more than one record in an assay (separate samples or runs), and their calls can disagree. Values without a mark were called inactive. Calls come from the whole dose curve; as a rule, active = well fitted inhibition curve with a large enough effect; inconclusive = small, poorly fitted or top-dose-only effect; inactive = flat fitted curve, though single readings scatter.
% is set by controls: 0 for no effect and ±100 for the full control effect; potency is the fitted concentration of half-maximal effect.

Serine/threonine-protein kinase PLK1 (Homo sapiens), sequence (P53350 whole entry, looked up, the tested form may be a part): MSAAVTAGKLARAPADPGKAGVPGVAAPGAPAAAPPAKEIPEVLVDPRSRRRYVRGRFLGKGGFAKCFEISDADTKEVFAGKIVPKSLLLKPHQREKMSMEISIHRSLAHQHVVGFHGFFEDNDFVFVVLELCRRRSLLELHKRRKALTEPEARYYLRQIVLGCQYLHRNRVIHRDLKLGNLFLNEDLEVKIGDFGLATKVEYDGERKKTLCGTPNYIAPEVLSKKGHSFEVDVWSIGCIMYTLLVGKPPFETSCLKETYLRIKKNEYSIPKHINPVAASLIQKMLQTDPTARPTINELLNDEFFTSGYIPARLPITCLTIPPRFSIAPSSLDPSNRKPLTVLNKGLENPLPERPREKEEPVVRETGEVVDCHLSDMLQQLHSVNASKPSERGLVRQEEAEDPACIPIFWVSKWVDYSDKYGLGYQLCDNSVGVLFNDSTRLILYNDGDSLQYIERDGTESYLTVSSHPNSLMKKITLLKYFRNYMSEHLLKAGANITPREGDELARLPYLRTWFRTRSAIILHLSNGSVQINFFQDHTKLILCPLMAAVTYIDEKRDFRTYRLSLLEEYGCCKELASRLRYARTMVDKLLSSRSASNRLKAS

For the test, the target named is Serine/threonine-protein kinase PLK1 (Homo sapiens) (UniProt P53350). Nature of the test: qHTS for Inhibitors of PLK1-PDB (polo-like kinase 1 - polo-box domain): Primary Screen. For max response, negative = inhibition: series mostly up to about 57 µM. Note: nearly all actives have a fitted effect of over 65% in size. Conditions: Plk1 PBD binding of FITC phosphopeptide, fluorescence polarization. The source says:
The polo-like kinase 1 (Plk1) is a member of a conserved subfamily of serine / threonine protein kinases that plays a pivotal roles in cell proliferation. It has a C-terminal non-catalytic region called the polo-box domain (PBD) that plays a crucial role in the subcellular localization of the Plk1. […] Furthermore, depletion of the overexpressed Plk1 by RNAi efficiently induces apoptotic cell death in cancer and reduces tumor growth in mouse xenograft models. Thus, targeting Plk1 is an appealing strategy for anti-cancer therapy. Therefore, this project aimed to screen the Molecular Libraries Small Molecule Repository (MLSMR) using a novel approach to find inhibitors that target the Plk1 PBD instead of the conventional N-terminal catalytic domain. This project employed a fluorescence polarization (FP) assay using a FITC-conjugated phospho-9-mer (p-9-mer) peptide and purified human Plk1 PBD protein. The identified small molecule inhibitors of Plk1 PBD can then further be developed into useful tools for biomedical and clinical research that complements or replaces current relevant disease therapy. NIH Chemical Genomics Center [NCGC] NIH Molecular Libraries Probe Centers Network [MLPCN] MLPCN Grant: MH100728 Assay Submitter (PI): Kyung Lee, NCI
Four microliter of 25 nM FITC-p-9-mer + 60 nM Plk1 PBD in buffer solution (final concentrations 25 nM and 60 nM respectively) or 4 uL of 25 nM FITC-p-9-mer (final concentration 25 nM) in buffer will be dispensed into a 1,536 Greiner medium-binding black solid plate. Small molecules at final concentrations of 18 nM to 57 uM and positive control phospho-9-mer (sequence: Ac-PPLHSpTAI-NH2) at final concentrations 26 nM to 57 uM and phospho-13-mer (sequence: Ac-[…]pTAI-NH2) at final concentrations of 1 nM to 2.3 uM will be pin-transferred (23 nL) to the plate via a Kalypsys pin-tool robotics equipped with a 1,536-pin array. The reaction plate will be centrifuged for 1 min at 1000 rpm and incubated at room temperature for 10 min. The FITC fluorescence signals will be read using the PerkinElmer ViewLux plate reader at 480 / 20 nm excitation and 540 / 20 nm S and P polarization emission wavelengths. Reagent bottles will be kept submerged into 4 °C recirculating chiller bath and all liquid lines will be covered with aluminum foil to minimize degradation. Library plates will be screened starting from the lowest to the highest concentrations to minimize compound carryover. Vehicle only plates, with DMSO being pin-transferred instead of compound solutions, will be included regularly throughout the screen to record any systematic shifts in assay signal.
In the case of `Cc1nn2c(c1-c1ccccc1)N=C(c1ccco1)CC2c1ccccc1` (centres undefined), the Potency is 42.3 µM (active) and the max response, negative = inhibition is 2.38%.
Regarding `CCS(=O)(=O)c1cc([N+](=O)[O-])c(Sc2ccccc2N)s1`, the Potency is 23.8 µM (active).
For `CCCC(=O)N1CCc2[nH]c3ccccc3c2C1`, the Potency was 26.7 µM (active).
Regarding `CCN(C(=O)CN1CCN(Cc2ccccc2)CC1)c1c(N)n(Cc2ccccc2)c(=O)[nH]c1=O`, the Potency is 23.8 µM (active).
Turning to `COC(=O)CNC(=O)c1ccc(OC2CCN(C(=O)C3CC3)CC2)cc1`, the max response, negative = inhibition was -1.29%.
For `N#Cc1ccc(OCC(=O)Nc2nc(-c3ccccn3)cs2)cc1`, the Potency was 8.44 µM (active).
Consider `CN(Cc1ccc(C(F)(F)F)cc1)C(=O)[C@H]1O[C@@H](n2cnc3c(N)ncnc32)[C@H](O)[C@@H]1O`, for which the max response, negative = inhibition was -3.67%.
Same read-out and setting: to `FC(F)(F)c1cccc(-c2nc3ccccc3n2C(c2ccccc2)c2nc3ccccc3[nH]2)c1` (centres undefined) belongs -0.5%; to `OC(c1ccccc1)(c1ccccc1)C1CCN(CCCOc2ccccc2)CC1`, 0.305%.
Still for that read-out and setting: to `Cc1ccc(C(=O)/C=C/Nc2ccc(S(=O)(=O)Nc3onc(C)c3C)cc2)cc1` belongs -13.9%.
The same measure, in the same setting: to `CCc1ccc(N(C(=O)c2csnn2)C(C(=O)NC2CCCCC2)c2ccncc2)cc1` (centres undefined) belongs -3.61%.
For `CCCCC(=O)N(C)c1c(CC)nc2c(OCc3ccc(S(C)(=O)=O)cc3)cccn12`, the max response, negative = inhibition was -6.21%.
As to `c1ccc(-c2cc3c(NCC4COc5ccccc5O4)ncnc3s2)cc1` (centres undefined), the max response, negative = inhibition was -4.18%.
Still for that read-out and setting: to `CCCC(NS(=O)(=O)c1ccc(OC)cc1)C(=O)O` (centres undefined) belongs -2.19%; to `O=c1[nH]n2c(-c3ccccc3)nc(O)c2c2ccccc12`, -5.86%.
Take `Nc1nc2c(ncn2[C@@H]2O[C@H](CNCc3ccc(OCCCN4CCOCC4)cc3)[C@@H](O)[C@H]2O)c(=O)[nH]1`: the max response, negative = inhibition is -2.1%.
On the same count and under the same terms, to `CN(C)C(CNC(=O)c1cc(Br)c(Br)s1)c1ccco1` (centres undefined) belongs -5.95%; to `CC(C)N1CCc2c(sc(NC(=O)Cc3ccccc3)c2C#N)C1`, -26%; to `COc1ccc(S(=O)(=O)N[C@@H]2C=C[C@@H](CC(=O)N3CCc4ccccc4C3)O[C@@H]2CO)cc1`, -0.456%.
On to `CSCCC(NS(=O)(=O)c1ccccc1F)C(=O)N1CC=C(c2ccccc2)CC1` (centres undefined), for which the max response, negative = inhibition is 0.274%.
For `N#Cc1ccc(C(C(=O)NCc2ccccc2)n2c(=O)c(-c3ccco3)nc3ccccc32)cc1` (centres undefined), the max response, negative = inhibition was -22.3%.
For the compound `COc1cccc(/C=C2\SC(=S)N(CCCC(=O)N3CCOCC3)C2=O)c1`, the max response, negative = inhibition was -2.08%.
Still for that read-out and setting: to `O=C(NCc1ccc2c(c1)OCO2)c1cc(F)c(F)cc1Cl` belongs -7.37%; to `O=C(NCc1cccnc1)c1cc(C2CCCN(C(=O)C3CCCCC3)C2)on1` (centres undefined), 0.902%.
Regarding `Cc1ccc(NC(=O)C2CCCN2S(=O)(=O)c2cccc3cccnc23)c(C)c1` (centres undefined), the max response, negative = inhibition was -3.33%.
On to `Brc1ccc(C2=CC(c3ccco3)n3ncnc3N2)cc1` (centres undefined), for which the Potency was 23.8 µM (active).
Take `COc1ccc([C@H]2CC(=O)C=C(c3ccc(C)cc3)C2)cc1`: the max response, negative = inhibition was -18.7%.
For the compound `COc1ccc(OC)c(CNC(=O)Cn2nc(C)c3c(C)n(-c4ccc(C)cc4)nc3c2=O)c1`, the Potency was 26.7 µM (active).
For `Cc1ccc(S(=O)(=O)N2CC(=O)Nc3ccccc32)cc1C`, the max response, negative = inhibition was -4.98%.
With `CCn1c(SCC(=O)Nc2nc(C)cs2)nnc1C(C)NC(=O)c1ccccc1` (centres undefined), the Potency was 29.9 µM (active).
Consider `COc1ccc(-c2cc(=O)oc3cc(OCC(=O)N[C@@H](Cc4c[nH]c5ccccc45)C(=O)O)ccc23)cc1`, for which the max response, negative = inhibition was -6.27%.
`CCc1c(C)sc(NC(=O)c2ccc(Br)o2)c1C(=O)OC`: the max response, negative = inhibition is -7.98%.
Same read-out and setting: to `Cc1ccccc1NC(=O)c1cc(S(=O)(=O)Nc2cccc(C(=O)O)c2)ccc1Cl` belongs 4.03%; to `COc1ccc2nc(N3C(=O)C(O)=C(C(=O)c4ccco4)C3c3ccco3)sc2c1` (centres undefined), -16.7%; to `C/C(Cn1nnc2ccccc21)=N\OC(=O)c1cc(F)c(F)cc1Cl`, -15%.
Same read-out and setting: to `O=[N+]([O-])c1ccc(CN2CC(N3CC=CC3)CS2(=O)=O)cc1` (centres undefined) belongs -4.83%.
On to `N#CCSc1ccccc1NC(=O)CN1C(=O)NC(CCc2ccccc2)C1=O` (centres undefined), for which the max response, negative = inhibition was 1.14%.
Still for that read-out and setting: to `CCOC(=O)c1cnn2c(SC)ncnc12` belongs -4.05%.
Same read-out and setting: to `CC(=O)Oc1ccc(Cn2c(C)c(C(=O)NCc3ccc(C#N)cc3)sc2=O)cc1` belongs -2.92%; to `CCOC(=O)c1ccccc1NC(=O)c1c(N)n(C)c(=O)[nH]c1=O`, -13.3%.
As for `CS(=O)(=O)c1cccc(-c2ccc3nncn3c2)c1`, the max response, negative = inhibition is -8.79%.
On to `O=C(NCCc1cccc(F)c1)C1CC(O)CN1C(=O)Nc1ccccc1` (centres undefined), for which the max response, negative = inhibition is -1.53%.
Take `CC(C)c1cc(C(=O)N(C)C2CCCN(Cc3ccccc3F)C2)n(C)n1` (centres undefined): the max response, negative = inhibition was -5.2%.
